A selection: hits, their analogues and other compounds. The true share with any hit is near 7.9%.
Marburg entry inh = qHTS for inhibitors of binding or entry into cells for Marburg Virus; Marburg virus pseudotyped entry inhibition, cell reporter; Potency, µM (top dose mostly 37.8 µM), for inactives: top-dose activity change, negative = inhibition, usual class: inhibitors; 300,000 tested, 1.8% active; AID 540276, 2011; calls by dose curve; tested in HEK293 cells; also: potency is read from the fitted curve at half-maximal effect
HCMV inh = qHTS Assay for inhibitors of the human cytomegalovirus (HCMV); HFF cells, HCMV-luciferase reporter, 72 h; active compounds read low; activity change, negative = inhibition, % at 57.5 µM; 410,000 tested, 4.5% active; in the data active = activity change below about -60%; inconclusive = no clear call, values can overlap the other calls; inactive = above about -39%
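Compounds were evaluated in HFFs infected with an HCMV luciferase reporter virus (MOI 1 PFU/cell). Luciferase in lysates collected 72 h post infection served as the replication measure.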
Lassa entry inh = qHTS for Inhibitors of binding or entry into cells for Lassa Virus. AID 540256, 2011. Potency, µM (doses to about 37.9 µM), inactives show at the highest dose activity change, negative = inhibition, usual class: inhibitors. Lassa virus pseudotype entry inhibition, cell reporter. 300,000 tested, 1.2% active; calls by dose curve; tested in HEK293 cells; also: potency is read from the fitted curve at half-maximal effect; nearly all actives have a fitted effect of over 50% in size
FMDV inh = High Throughput Screening for Foot and Mouth Disease Virus Antivirals | FMDV antiviral cell-based qHTS | 410,000 tested, 1.2% active | Potency, µM (titrated, usually from 57.9 µM), for inactives: at the highest dose activity change, negative = inhibition, most hits filed as inhibitors; calls by dose curve; tested in HEK293T cells; also: read-out not given here; potency is read from the fitted curve at half-maximal effect; nearly all actives have a fitted effect of over 45% in size
HCV inhibitor = qHTS Assay for Inhibitors of Hepatitis C Virus (HCV). Huh7.5.1 HCVcc-Cre infection, luciferase reporter, 44 h. Potency, µM (series often up to 41.8 µM), for inactives: at the highest dose activity change, negative = inhibition, usual class: inhibitors. 340,000 tested, 3.4% active. AID 651820, 2012; active = well fitted inhibition curve with a large enough effect; inconclusive = small, poorly fitted or top-dose-only effect, or another doubt; inactive = no such curve, though single readings can be large or run the other way; also: potency is read from the fitted curve at half-maximal effect
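Cells (1,000/well) were plated 4 h before compound, then infected with HCVcc-Cre virus (~0.5 moi). After 44 h further culture, infection was read as luciferase luminescence following a 15 min substrate incubation at room temperature.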
* = called active by the depositor; ? = inconclusive; . = no result shown; [ ] = dose if it differs, or a comment. % is scaled to controls: 0 for no effect and ±100 for the full control effect.

SMILES	Marburg entry inh	HCMV inh	Lassa entry inh	FMDV inh	HCV inhibitor
Cc1c(C(=O)NCCN2CCOCC2)oc2ccc(S(=O)(=O)N3CCCCCC3)cc12	-12%[46.1 µM]	-100*	-23%	-5%	-3%
Cc1cc2c(cc1C)NC(CC(=O)NCc1ccccc1)C(=O)N2 (centres undefined)	14%	-109*	?	58%	?
CC1CCC(CN2C(Nc3ccccc3)=NC[C@@H]2Cc2ccccc2)CC1 (some centres undefined)	.	36	.	-19%	7.9µM*
COc1ccc(-n2c(=O)c3sc4ccccc4c3n(CC(=O)N3CCCC3)c2=O)cc1	0%[46.1 µM]	-13	17%[46.1 µM]	0%	.
Cc1ccc(Cl)cc1N1CCN(C(=O)c2cccn2-c2nnc(N3CCCCC3)s2)CC1	.	0	?	-18%	.
Cc1ccc(C(=O)CSc2nnc3c4ccccc4nc(C(C)(C)C)n23)cc1	6.3µM*	?	?	-17%	?
CCCC1(CCC)C(=O)NC(=Nc2ccccc2)NC1=O	9%	68	-8%	.	10%
CC1CCc2nc3ccccc3c(C(=O)OCC(=O)NC3CCS(=O)(=O)C3)c2C1 (centres undefined)	-10%[46.1 µM]	-17	-9%	-10%	10µM*
Cc1oc(-c2ccc(Cl)cc2)nc1CN1CCC(C(=O)N2CCN(Cc3ccccc3)CC2)CC1	6%	-32	.	0%	-21%
CC1=C(C(=O)Nc2ccccc2C)C(c2cccs2)n2nc(SCc3ccccc3)nc2N1 (centres undefined)	?	-65*	?	-25%	.
COc1cccc(Nc2nccc3[nH]c(-c4cccc(C(C)C)c4)nc23)c1	.	-14	.	.	.
CCN(CC)S(=O)(=O)c1ccc2oc(C(=O)Nc3ccc(OC)cc3OC)c(C)c2c1	?	0	6.5µM*	-14%	-9%
COc1cc2c(-c3ccc(O)cc3)nc3c(c(C)nn3-c3ccccc3)c2cc1OC	-15%	-72*	?	0%	11µM*
Cc1ccc2c(CC(=O)N3CCOc4ccc(CN5C[C@@H](C)O[C@@H](C)C5)cc4C3)cc(=O)oc2c1	.	.	.	-6%	.
CN(Cc1ccc(OC(F)F)cc1)C(=O)c1cccc(S(=O)(=O)N2CCN(c3ccccc3)CC2)c1	.	-63*	.	20µM*	5µM*
O=C(O)CSCC(=O)N1N=C2/C(=C/c3ccccc3)CCCC2C1c1ccccc1 (centres undefined)	-13%[46.1 µM]	16	-3%	-19%	7%
CSc1ccc(CCNC(=O)c2ccc(-c3nc(COc4ccc(C)cc4)c(C)o3)cc2)cc1	.	16	?	-23%	.
Cc1cc(F)ccc1NC(=O)c1cnccn1	15%[46.1 µM]	-34	.	12%	22%
Cn1cc(C(=O)c2ccc(Cl)cc2Cl)cc1C(=O)N/N=C(\N)COc1ccc(Cl)cc1Cl	?	?	?	?	13µM*
CCCCNC(=O)c1cc2c(=O)n(CC)c3ccccc3c2s1	-11%	1	?	9%	?
Cc1cc(C[n+]2ccsc2N)c2ncccc2c1	.	-15	.	-13%	-5%
CCN(CC)S(=O)(=O)c1ccc(Cl)c(NC(=S)NC(=O)C2CCCC2)c1	.	?	.	20µM*	4µM*
CCc1ccc(-n2nc3ccc(NC(=O)c4cc(Cl)c(OC)c(Cl)c4)cc3n2)cc1	-29%[46.1 µM]	10	-2%[46.1 µM]	-21%	.
COc1ccc(-c2nc3c(C#N)c[nH]n3c2NC2CCCC2)c(OC)c1	8%[46.1 µM]	-6	-10%[46.1 µM]	13%	.
COc1ccc(NC(=S)NC(C)c2ccncc2)cc1OC (centres undefined)	17%[46.1 µM]	?	12%[46.1 µM]	19%	2%
CCc1ccc(Oc2c(C(F)(F)F)oc3c(CN4CCCC(C)C4)c(O)ccc3c2=O)cc1 (centres undefined)	-5%[46.1 µM]	-16	27%[46.1 µM]	-4%	.
Cc1ccccc1C(=O)Nc1cccc(OCc2cc(=O)n3c4c(sc3n2)CCCC4)c1	-6%[46.1 µM]	-2	13%[46.1 µM]	-13%	.
CCNc1ncc2nc(-c3cccs3)c(=O)n(CCC#N)c2n1	.	.	.	-20%	.

Source: PubChem (National Center for Advancing Translational Sciences (NCATS))
